# Measured values from ChEMBL document CHEMBL1961873, “Compounds: GSK PKIS; Assays: Nanosyn kinase panel” (2012).
# Target: T1, Serine/threonine-protein kinase D2 (Homo sapiens) (UniProt Q9BZL6);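 note: mean value of PRKD2 inhibition, from the GSK PKIS screening panel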
# T1 sequence (whole entry): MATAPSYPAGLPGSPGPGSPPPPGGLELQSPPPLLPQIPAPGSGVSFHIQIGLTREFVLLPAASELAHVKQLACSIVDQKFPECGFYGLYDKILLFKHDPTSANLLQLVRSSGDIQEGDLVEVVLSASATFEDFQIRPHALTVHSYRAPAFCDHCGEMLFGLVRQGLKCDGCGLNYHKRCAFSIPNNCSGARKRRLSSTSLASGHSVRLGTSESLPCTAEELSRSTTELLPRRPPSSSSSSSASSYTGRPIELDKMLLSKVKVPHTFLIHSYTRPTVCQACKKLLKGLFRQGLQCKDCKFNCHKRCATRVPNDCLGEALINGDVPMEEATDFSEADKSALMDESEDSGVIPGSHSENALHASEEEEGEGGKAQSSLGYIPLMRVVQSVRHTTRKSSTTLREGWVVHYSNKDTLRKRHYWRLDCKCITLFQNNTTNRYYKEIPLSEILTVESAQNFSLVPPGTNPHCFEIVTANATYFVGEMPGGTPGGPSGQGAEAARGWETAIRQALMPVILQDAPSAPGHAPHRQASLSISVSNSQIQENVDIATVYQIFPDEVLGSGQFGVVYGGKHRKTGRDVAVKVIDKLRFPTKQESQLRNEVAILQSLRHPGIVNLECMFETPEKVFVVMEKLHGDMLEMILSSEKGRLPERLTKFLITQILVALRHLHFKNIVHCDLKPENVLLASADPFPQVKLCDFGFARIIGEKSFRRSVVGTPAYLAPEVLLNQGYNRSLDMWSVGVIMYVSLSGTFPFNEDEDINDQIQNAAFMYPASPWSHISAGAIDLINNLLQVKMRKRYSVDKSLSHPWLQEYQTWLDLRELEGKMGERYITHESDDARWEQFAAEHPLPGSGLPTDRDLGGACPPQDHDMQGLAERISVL
# Conditions: at 1 µM
row,Compound,inhibition
1,c1ccc(COc2ccc(Nc3ncnc4ccc(-c5ccco5)cc34)cc2)cc1,2.58%
2,COC(=O)Nc1nc2ccc(S(=O)(=O)c3ccc(NC(=O)Nc4cc(C(F)(F)F)ccc4F)cc3)cc2[nH]1,5.37%
3,CN(C)CCOc1ccc(-c2nc(-c3ccncc3)c(-c3ccc4c(c3)CC/C4=N\O)[nH]2)cc1,6.37%
4,CS(=O)(=O)CCNCc1ccc(-c2ccc3ncnc(Nc4ccc(OCc5ccccc5)c(C(F)(F)F)c4)c3c2)o1,2.47%
5,COc1cc2ncn(-c3cc(OCc4ccccc4C(F)(F)F)c(C(=O)N(C)C)s3)c2cc1OC,1.88%
6,CC(C)COC(=O)c1ccc2c(c1)/C(=C/Nc1ccc(S(N)(=O)=O)cc1)C(=O)N2,62.1%
7,CCc1nn2ncccc2c1-c1ccnc(NC2CC2)n1,3.14%
8,CN1CCC(n2cnc(-c3ccc(F)cc3)c2-c2ccnc(Nc3ccccc3)n2)CC1,46.5%
9,FC(F)(F)c1cccc(-c2nn3ncccc3c2-c2ccnc(Nc3ccc4c(c3)OCCO4)n2)c1,49%
10,COc1ccc2[nH]c3c4[nH]c5ccc(OC)cc5c4c4c(c3c2c1)C(=O)NC4=O,45.9%
11,CNC(=O)c1cccc(C#Cc2cncnc2Nc2ccc(OCc3cccc(F)c3)c(Cl)c2)c1,2.02%
12,COc1cc(N2CCN(C(C)C)CC2)ccc1Nc1nc(Nc2ccc(F)cc2C(N)=O)c2cc[nH]c2n1,83.9%
13,Fc1ccc(-c2cc(-c3c[nH]nc3-c3ccccn3)ccn2)cc1,32.4%
14,COc1cc2c(cc1Nc1nc(Nc3ccsc3C(N)=O)c3cc[nH]c3n1)N(C(=O)CN(C)C)CCC2(C)C,75.7%
15,Fc1ccc(-c2nn3ccccc3c2-c2ccncc2)cc1,5.87%
16,CCCN(CCS(C)(=O)=O)Cc1ccc(-c2ccc3ncnc(Nc4ccc(OCc5cccc(F)c5)c(Cl)c4)c3c2)o1,1.95%
17,COc1cc(/C=N/Nc2ncnc3[nH]ncc23)ccc1O,3.63%

row,Compound,inhibition
1,c1cc(-c2cnn3nc(N4CCOCC4)ccc23)nc(NC2CC2)n1,52.4%
2,CN1CCC(n2cnc(-c3ccc(F)cc3)c2-c2ccnc(N)n2)CC1,16.4%
3,Fc1ccc(-c2nn3ncccc3c2-c2ccnc(Nc3ccc4c(c3)OCCO4)n2)cc1,52.1%
4,COc1ccc(-c2oc3ncnc(N)c3c2-c2ccc(NC(=O)Nc3cc(C(F)(F)F)ccc3F)cc2)cc1,3.15%
5,CCN(CC)S(=O)(=O)c1ccc(OC)c(Nc2ncc(-c3ccccc3)o2)c1,1.51%
6,Cc1ccc(O)cc1Nc1ccnc2cc(-c3ccccn3)ccc12,34.9%
7,COc1ccc(-c2nn3ncccc3c2-c2ccnc(Nc3ccc4c(c3)OCCO4)n2)cc1,9.73%
8,COc1cccc(-n2ncc3c(N/N=C/c4ccc(F)cc4)ncnc32)c1,3.35%
9,CC1=C(C(=O)Nc2cc(Cl)c3[nH]ncc3c2)C(c2ccc(C(F)(F)F)cc2)CC(=O)N1 (stereo not drawn),7.46%
10,COc1cccc(-c2c[nH]c3c(N/N=C/c4ccncc4)ncnc23)c1,5.96%
11,CC(C)(CO)CNC(=O)c1ccc2c(c1)/C(=N/Nc1ccc(S(N)(=O)=O)cc1)C(=O)N2,11.8%
12,NS(=O)(=O)c1ccc(N/N=C2\C(=O)Nc3ccc4ncccc4c32)cc1,55.7%
13,CCn1c(-c2nonc2N)nc2cnc(Oc3cccc(NC(=O)c4ccc(N(C)C)cc4)c3)cc21,5.77%
14,c1ccc(-c2nc3n(c2-c2ccc4c(c2)OCO4)CCC3)nc1,4.47%
15,NC(=O)c1sc(-n2cnc3ccc(C(F)(F)F)cc32)cc1OCc1ccccc1Br,4.08%
16,COc1ccc(-c2cc3c(N)ncnc3o2)cc1,-0.42%
17,N#Cc1c(NC(=O)c2ccc(F)cc2)sc2c1CCCC2,2.16%

# Target: T2, Serine/threonine-protein kinase D3 (Homo sapiens) (UniProt O94806);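 note: each value is the mean of inhibition readings, from a kinase profiling panel run on the GSK PKIS inhibitor collection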
# T2 sequence (whole entry): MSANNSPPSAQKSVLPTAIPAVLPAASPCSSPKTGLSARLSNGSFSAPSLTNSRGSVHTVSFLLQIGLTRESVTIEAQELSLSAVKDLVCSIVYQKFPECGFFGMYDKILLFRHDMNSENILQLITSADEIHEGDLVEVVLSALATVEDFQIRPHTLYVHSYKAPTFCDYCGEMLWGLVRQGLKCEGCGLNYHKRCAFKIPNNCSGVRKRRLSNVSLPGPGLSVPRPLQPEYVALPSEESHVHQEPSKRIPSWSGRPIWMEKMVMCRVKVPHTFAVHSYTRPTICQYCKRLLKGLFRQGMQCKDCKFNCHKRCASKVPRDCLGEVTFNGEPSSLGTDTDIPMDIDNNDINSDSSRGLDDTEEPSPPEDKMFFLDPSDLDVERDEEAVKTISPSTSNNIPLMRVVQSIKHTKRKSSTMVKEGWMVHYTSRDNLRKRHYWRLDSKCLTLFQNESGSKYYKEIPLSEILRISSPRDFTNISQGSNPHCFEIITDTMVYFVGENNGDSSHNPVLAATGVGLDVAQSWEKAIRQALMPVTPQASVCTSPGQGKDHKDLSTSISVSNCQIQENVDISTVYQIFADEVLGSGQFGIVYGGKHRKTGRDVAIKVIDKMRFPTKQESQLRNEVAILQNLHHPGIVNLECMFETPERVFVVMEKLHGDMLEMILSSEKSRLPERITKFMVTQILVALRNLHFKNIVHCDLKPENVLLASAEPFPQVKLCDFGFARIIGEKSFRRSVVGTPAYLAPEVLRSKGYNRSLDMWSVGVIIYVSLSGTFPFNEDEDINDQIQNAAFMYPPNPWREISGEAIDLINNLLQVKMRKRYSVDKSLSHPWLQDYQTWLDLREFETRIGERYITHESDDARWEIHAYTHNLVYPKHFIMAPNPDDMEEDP
# Conditions: at 0.1 µM
row,Compound,inhibition
1,c1ccc(COc2ccc(Nc3ncnc4ccc(-c5ccco5)cc34)cc2)cc1,1.12%
2,COC(=O)Nc1nc2ccc(S(=O)(=O)c3ccc(NC(=O)Nc4cc(C(F)(F)F)ccc4F)cc3)cc2[nH]1,3.18%
3,CN(C)CCOc1ccc(-c2nc(-c3ccncc3)c(-c3ccc4c(c3)CC/C4=N\O)[nH]2)cc1,3.58%
4,CS(=O)(=O)CCNCc1ccc(-c2ccc3ncnc(Nc4ccc(OCc5ccccc5)c(C(F)(F)F)c4)c3c2)o1,4.3%
5,COc1cc2ncn(-c3cc(OCc4ccccc4C(F)(F)F)c(C(=O)N(C)C)s3)c2cc1OC,0.07%
6,CC(C)COC(=O)c1ccc2c(c1)/C(=C/Nc1ccc(S(N)(=O)=O)cc1)C(=O)N2,1.74%
7,CCc1nn2ncccc2c1-c1ccnc(NC2CC2)n1,1.73%
8,CN1CCC(n2cnc(-c3ccc(F)cc3)c2-c2ccnc(Nc3ccccc3)n2)CC1,6.42%
9,FC(F)(F)c1cccc(-c2nn3ncccc3c2-c2ccnc(Nc3ccc4c(c3)OCCO4)n2)c1,6.61%
10,COc1ccc2[nH]c3c4[nH]c5ccc(OC)cc5c4c4c(c3c2c1)C(=O)NC4=O,5.31%
11,CNC(=O)c1cccc(C#Cc2cncnc2Nc2ccc(OCc3cccc(F)c3)c(Cl)c2)c1,0.11%
12,COc1cc(N2CCN(C(C)C)CC2)ccc1Nc1nc(Nc2ccc(F)cc2C(N)=O)c2cc[nH]c2n1,38.8%
13,Fc1ccc(-c2cc(-c3c[nH]nc3-c3ccccn3)ccn2)cc1,6.2%
14,COc1cc2c(cc1Nc1nc(Nc3ccsc3C(N)=O)c3cc[nH]c3n1)N(C(=O)CN(C)C)CCC2(C)C,19.8%
15,Fc1ccc(-c2nn3ccccc3c2-c2ccncc2)cc1,3.07%
16,CCCN(CCS(C)(=O)=O)Cc1ccc(-c2ccc3ncnc(Nc4ccc(OCc5cccc(F)c5)c(Cl)c4)c3c2)o1,1.29%
17,COc1cc(/C=N/Nc2ncnc3[nH]ncc23)ccc1O,2.22%

row,Compound,inhibition
1,c1cc(-c2cnn3nc(N4CCOCC4)ccc23)nc(NC2CC2)n1,5.91%
2,CN1CCC(n2cnc(-c3ccc(F)cc3)c2-c2ccnc(N)n2)CC1,2.68%
3,Fc1ccc(-c2nn3ncccc3c2-c2ccnc(Nc3ccc4c(c3)OCCO4)n2)cc1,8%
4,COc1ccc(-c2oc3ncnc(N)c3c2-c2ccc(NC(=O)Nc3cc(C(F)(F)F)ccc3F)cc2)cc1,3.02%
5,CCN(CC)S(=O)(=O)c1ccc(OC)c(Nc2ncc(-c3ccccc3)o2)c1,-0.55%
6,Cc1ccc(O)cc1Nc1ccnc2cc(-c3ccccn3)ccc12,5.74%
7,COc1ccc(-c2nn3ncccc3c2-c2ccnc(Nc3ccc4c(c3)OCCO4)n2)cc1,2.09%
8,COc1cccc(-n2ncc3c(N/N=C/c4ccc(F)cc4)ncnc32)c1,4.25%
9,CC1=C(C(=O)Nc2cc(Cl)c3[nH]ncc3c2)C(c2ccc(C(F)(F)F)cc2)CC(=O)N1 (stereo not drawn),4.09%
10,COc1cccc(-c2c[nH]c3c(N/N=C/c4ccncc4)ncnc23)c1,1.85%
11,CC(C)(CO)CNC(=O)c1ccc2c(c1)/C(=N/Nc1ccc(S(N)(=O)=O)cc1)C(=O)N2,0.07%
12,NS(=O)(=O)c1ccc(N/N=C2\C(=O)Nc3ccc4ncccc4c32)cc1,8.6%
13,CCn1c(-c2nonc2N)nc2cnc(Oc3cccc(NC(=O)c4ccc(N(C)C)cc4)c3)cc21,1.61%
14,c1ccc(-c2nc3n(c2-c2ccc4c(c2)OCO4)CCC3)nc1,2.58%
15,NC(=O)c1sc(-n2cnc3ccc(C(F)(F)F)cc32)cc1OCc1ccccc1Br,4.03%
16,COc1ccc(-c2cc3c(N)ncnc3o2)cc1,-1.77%
17,N#Cc1c(NC(=O)c2ccc(F)cc2)sc2c1CCCC2,1.7%
